# Hits are enriched below; roughly 3% of the tested compounds scored in any of these assays.
# LGR2 inh = inhibitors of bursicon-induced LGR2 CRE-luciferase signal, primary screen, cell-based, HEK293, CRE-luciferase reporter, bursicon stimulation; bursicon-stimulated, 4 h; inhibition, % at 9.99 µM; actives 0.35% (n = 380,000); AID 720647, 2013;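 active means drop in luminescence signal, shown as inhibition above about 50% in the replicate tests, limit read from the data, passing the limit was not always enough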;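 further: agonist challenge used bursicon conditioned medium at about half maximal strength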
# MITF TRPM1 HTS = activators of MITF-driven TRPM1 promoter reporter, primary screen, cell-based, SK-MEL-5, luciferase, single point. actives 0.75% (n = 300,000). AID 588334, 2011. activation, % at 12.5 µM. SK-MEL-5 TRPM1-promoter luciferase, 24 h; % of positive control, neutral wells = 0;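 active means mean activation of at least 80% with every replicate also reaching 80%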
# TWEAK Fn14 block = inhibitors of TWEAK-Fn14 signaling, primary screen, luciferase reporter cells, uHTS; TWEAK-stimulated Fn14 reporter cells, luciferase luminescence, 8 h; actives 2% (n = 360,000); AID 1159606, 2016; inhibition, % at 10 µM; in the data active means inhibition above about 50%
# TROY signal inh = inhibitors of TROY-driven NF-kB signaling, primary screen, Q293 LMP1-TROYcd cells, NF-kB luciferase, uHTS; Q293 LMP1-TROYcd NF-kB luciferase reporter, 4 h; inhibition, % at 10 µM; actives 0.98% (n = 360,000);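 active means compounds whose plate-normalised and pattern-corrected inhibition of the luciferase reporter signal at the single screening dose is 50% or more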
# EBV LMP1 NFkB = EBV LMP1-driven NF-kappaB luciferase reporter inhibitors, primary screen, cell-based, luminescence, single point; LMP1-induced NF-kappaB luciferase reporter cells; inhibition, % at 12.5 µM; actives 0.69% (n = 350,000); AID 504558, 2011; in the data active means inhibition above about 41%
# MITF TRPM1 inh = inhibitors of MITF-dependent TRPM1 promoter reporter, primary screen, cell-based, SK-MEL-5, single point, luciferase; AID 488899, 2010; actives 0.83% (n = 330,000); SK-MEL-5 TRPM1 promoter luciferase, 24 h; inhibition, % at 12.5 µM;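 active means mean inhibition across replicates of 60% or more, whatever share of single replicates reaches that level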
# Numbers stand for hits; . = inactive; ? = inconclusive; / = no result given.
SMILES,LGR2 inh,MITF TRPM1 HTS,TWEAK Fn14 block,TROY signal inh,EBV LMP1 NFkB,MITF TRPM1 inh
COc1ccc(-c2cc(C(=O)NCC(C)C)no2)cc1,.,87,.,.,.,.
CC(=O)c1c(C)[nH]c(C(=O)Nc2ccc(N3CCCCCC3)cc2)c1C,.,/,72.3,.,.,/
O=C(Nc1nc(-c2ccccc2)cs1)C1CCCN(S(=O)(=O)c2cccc([N+](=O)[O-])c2)C1 (stereo not given),/,/,.,.,.,.
COCC1CCN(C(=O)c2cc(COc3ccc(F)cc3Cl)on2)C1 (stereo not given),.,/,94,.,.,/
CCC(=O)Nc1ccc2c(c1)C(=O)N(C)C[C@H](OC)[C@@H](C)CN(C(=O)C1CCC1)[C@@H](C)CO2,.,/,/,/,/,/
COc1ccc(CN=C(C)c2c(C(F)(F)F)[nH]n(-c3nc4ccccc4s3)c2=O)cc1,/,/,58,.,.,.
O=[N+]([O-])c1ccc(Cl)c(S(=O)(=O)NCC2CCCO2)c1 (stereo not given),.,.,.,.,48,.
Cc1ccccc1/C=C/C(=O)c1ccc([N+](=O)[O-])o1,92.0,/,/,/,/,/
COc1ccccc1CN1CC2(C1)[C@H](c1ccccc1)[C@H](CO)N2Cc1ccccc1,.,/,/,/,/,/
O=S(=O)(Nc1ccc2c(c1)OCCO2)c1cccc(F)c1,.,/,52,.,.,.
CC(=O)N1CCc2c(sc(NC(=O)c3ccc([N+](=O)[O-])o3)c2C#N)C1,.,.,.,.,.,95
Cc1ccc(S(=O)(=O)N(C)C[C@H]2OCCCC[C@H](C)Oc3ccc(NC(=O)CCC(F)(F)F)cc3C(=O)N([C@@H](C)CO)C[C@H]2C)cc1,.,/,/,/,/,/
COc1cc(-c2nnc(COc3ccc(Cl)cc3C)o2)cc(OC)c1OC,/,.,.,.,.,.
O=C(Nc1ccc2c(c1)oc1ccccc12)c1ccncc1,/,/,.,.,.,.
Cc1c(C)c2ccc(OCC(=O)Nc3ccccn3)c(C)c2oc1=O,100,.,103,82,.,87
c1ccc2c(c1)nc(Nc1ccc(N3CCCCC3)cc1)c1nncn12,.,.,51,.,.,.
Cc1cccc(Oc2cc(NC(=O)c3ccccc3)cc([N+](=O)[O-])c2)c1,/,.,59,57,.,.
COc1cc(C(=O)Nc2ccc3c(c2)nc(C)n3C)cc(OC)c1OC,.,.,.,.,.,.
Cc1sc2ncnc(N3CCC(C(=O)Nc4ccccc4C(C)(C)C)CC3)c2c1C,.,.,74,53,?,.
CCc1cc2c(=O)oc(-c3ccc(F)cc3)nc2s1,/,/,54,.,.,.
CC1=C(C(=O)Nc2ccccc2)C(c2ccco2)n2ncnc2N1 (stereo not given),.,.,.,.,.,.
O=C(Cc1cccnc1)N1CC(=O)N2[C@H](CO)[C@H](c3ccc(C#CC4CCCC4)cc3)[C@H]2C1,.,/,/,/,/,/
COc1ccc(C[C@H]2CCc3cnnn3COC[C@@H](Cc3ccccc3)NC2=O)cc1,.,/,/,/,/,/
Cc1cccc(N(C(=O)C(F)(F)F)C(C(=O)NC2CCCCC2)c2cccs2)c1 (stereo not given),.,.,.,.,.,.
CS(=O)(=O)Nc1ccc2c(c1)[C@H]1C[C@@H](CC(=O)NCc3ccccc3F)O[C@@H](CO)[C@H]1O2,.,/,/,/,/,/
SMILES,LGR2 inh,MITF TRPM1 HTS,TWEAK Fn14 block,TROY signal inh,EBV LMP1 NFkB,MITF TRPM1 inh
O=C(Nc1ccc2oc(-c3cccnc3)nc2c1)c1ccc(Br)o1,.,.,.,/,.,.
COc1ccc(/C=C2\CCc3ccccc3C2=O)cc1O,?,.,74,.,.,.
N/C(=N\c1nc2ccccc2o1)NC(=O)c1ccccc1,/,.,.,.,.,.
COc1ccc(N2C(=O)C(=O)/C(=C(/O)c3ccc(C)cc3)C2c2cccnc2)cc1 (stereo not given),.,.,.,.,44,.
CN(C)c1nc(C=C(C#N)C#N)c(Cl)n1-c1ccc(F)cc1,.,.,72,.,.,101
C[C@@H]1CN([C@@H](C)CO)C(=O)c2cc(C#CCN(C)C)cnc2O[C@@H]1CN(C)C(=O)Cc1ccccc1,.,/,/,/,/,/
O=C(Nc1nc(-c2ccccc2)c(C(=O)c2ccccc2)s1)c1ccc(S(=O)(=O)N2CCCC2)cc1,.,.,72.2,.,.,.
O=C(NCC(=O)c1ccccc1)OCc1ccc([N+](=O)[O-])cc1,.,.,.,.,67.9,.
CCCCS(=O)(=O)/C=C\C1C2C=CC(C2)C1S(=O)(=O)CCCC (stereo not given),/,.,.,/,.,.
C[C@@H]1CN([C@H](C)CO)C(=O)c2cc(NS(=O)(=O)c3cn(C)cn3)ccc2O[C@@H](C)CCCCO[C@@H]1CN(C)Cc1ccncc1,.,/,/,/,/,/
Cc1cc2nc(N3CCN(C(=O)c4cccs4)CC3)sc2cc1C,.,118,.,.,.,.
Cc1nc(NC(=O)c2ccccc2)sc1-c1csc(NCCc2ccccc2)n1,/,.,54,.,.,.
C[C@@H]1CCCCO[C@@H](CN(C)C(=O)Nc2ccc(C(F)(F)F)cc2)[C@@H](C)CN([C@H](C)CO)C(=O)c2cc(NC(=O)Nc3ccc(C(F)(F)F)cc3)ccc2O1,.,/,/,/,/,/
CC(=O)NCCc1ccc(S(=O)(=O)Nc2ccc3c(c2)OCCO3)cc1,.,.,55,.,.,.
COC1=CC(=O)c2c(ccc3ncnc(N)c23)C1=O,96,/,100,54,83,113
COc1ccc(O)c(/C=N/n2c(-c3ccco3)csc2=Nc2cccnc2)c1,.,.,.,.,.,.
CCN(C(=O)c1cnc(N2CCN(c3ncccn3)CC2)c2ccccc12)c1cccc(Cl)c1,/,.,66,.,.,.
C[C@@H]1CN([C@@H](C)CO)C(=O)c2cc(NS(=O)(=O)c3ccccc3)ccc2O[C@@H](C)CCCCO[C@@H]1CN(C)C(=O)c1ccncc1,.,/,/,/,/,/
Cc1ccnc(NC(=O)CNC(=O)c2sc3ccccc3c2Cl)c1,.,85.1,.,.,.,.
O=C(Nc1nc2c(s1)CCCC2)c1cccs1,/,.,57,.,.,.
Cc1cccc(N2CCN(C(=O)Cn3nc(Cc4ccncc4)c4ccccc4c3=O)CC2)c1C,.,.,.,.,91,.
COc1ccc2c3c([nH]c2c1)[C@H](CO)N(S(C)(=O)=O)CC31CCN(Cc2cccc(F)c2)CC1,.,/,/,/,/,/
O=C(C[C@H]1C=C[C@@H](NC(=O)Nc2ccc(C(F)(F)F)cc2)[C@@H](CO)O1)NCc1cccc(F)c1,.,/,/,/,/,/
CCCC#Cc1cnc2c(c1)C(=O)N([C@H](C)CO)C[C@H](C)[C@H](CN(C)C(=O)c1cccnc1)O2,.,/,/,/,/,/
Cc1ccc(-n2ncc3c(=O)n(CC(N)=O)cnc32)cc1C,.,.,.,.,.,.

# Source: PubChem (several laboratories)
